# Test results reported in PubChem BioAssay.
# Where “and” joins values, the source holds several entries; their conditions need not be identical. Identical values can stand only once. Calls of active or inactive are those of the source.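 Rule for the calls, unless noted: active = mean z-score across replicates of 1.96 or higher in either the MELAS or the Rieske mutant cell line; inactive = the rest.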
# How the values were obtained:
# [1] = hESC survival regulators, cell-based (AID 493140; call rule not given here;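 note: cells exposed to compounds for four days before counting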); conditions: human embryonic stem cell survival screen; stronger effect = higher value
# [2] = liver-stage malaria parasite growth inhibition, primary screen, cell-based, HepG2, luciferase luminescence, HepG2 viability (AID 624349; in the data active = parasite load remaining mostly below about 12%, no sharp cut-off; inactive = mostly above about 10%;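 note: 100% = mean of DMSO negative control wells on the same plate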); conditions: P. berghei liver stage in HepG2, luciferase luminescence, concentration not given here; parasite load remaining: stronger effect = lower value; viability: measured here: HepG2 viability without parasites
# [3] = stimulators of insulin release from INS-1E, primary screen, cell-based, 5 mM glucose, NPC library (AID 1117329;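 active = compound raises insulin release from rat beta cells at 5 mM glucose, no numeric limit stated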); conditions: rat INS-1E insulin secretion, at 10 µM, stronger effect = higher value
# [4] = growth inhibition of GSK3B-pretreated HCT116 cells – cell-based, CellTiter-Glo, 0.2 to 20 µM (AID 1117336;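 active = compounds lowering colon cancer cell viability after pretreatment blocking the GSK3B kinase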); conditions: HCT116 viability after GSK3B inhibitor, at 20 µM, stronger effect = higher value
# [5] = inhibition of endothelial tube formation, primary screen, imaging, VEGF stimulated, CD31 staining, tube area, NPC library (AID 1117340;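 active = compound that reduces growth-factor-driven endothelial tube area in a mixed cell culture, no cutoff stated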); conditions: VEGF-stimulated ADSC/ECFC co-culture, at 10 µM, stronger effect = higher value
# [6] = glucagon-like peptide 1 release enhancers, primary assay, NCI-H716 cell line, NPC library (AID 1117341;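 active = compound raises GLP1 secretion from the human gut endocrine cells, with no numeric limit stated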); conditions: NCI-H716 cells, at 10 µM, stronger effect = higher value
# [7] = HCT116 colon cancer cell growth inhibition, primary screen, CellTiter-Glo luminescence, NPC library (AID 1117342;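 active = compounds that lower survival of HCT116 colon cancer cells in the luminescence readout, no numeric limit stated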); conditions: at 20 µM (top of the series)
# [8] = CellTiter-Glo luminescent readout of SW480 viability loss, NPC library primary (AID 1117343;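 active = compounds that lower viability of the colon cancer cells in the luminescence readout, with no numeric limit stated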); conditions: CellTiter-Glo luminescence; at 20 µM (top of the series) unless noted
# [9] = decreased DLD-1 cellular survival, CellTiter-Glo luminescent readout, NPC compound collection, primary HTS (AID 1117346;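 active = compounds that lower survival of DLD-1 colon cancer cells in the luminescence readout, no cutoff given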); conditions: DLD-1 viability, CellTiter-Glo luminescence; at 20 µM (top of the series)
# [10] = differential killing of epithelial or mesenchymal cells, primary screen, imaging, PC-3E GFP, TEM4-18 mCherry, co-culture (AID 1345086;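 active = compounds killing one labelled cell type while sparing the other, by normalised counts and ratio limits, not self-fluorescent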;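 for all read-outs here: cells exposed to compound for 72 h before imaging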;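 for red/green cell ratio (normalised): normalised mesenchymal count divided by normalised epithelial count so high means epithelial killing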); conditions: imaging cell counts, at 1 µM; for red/green cell ratio (normalised): actives lie on both sides, counts scaled to control wells, 1 = unselective
# [11] = survival rescue of mitochondrial mutant cells in low glucose, primary screen, MELAS cybrids, Rieske KO mouse fibroblasts, CellTiter-Glo (AID 1508586);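 note: z relative to plate mean and SD of compound and empty wells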
# [12] = target: NAD(+) hydrolase SARM1 (Homo sapiens) (UniProt Q6SZW1); assay: SARM1 TIR NADase inhibitors, cell lysate, NAD-Glo luminescence (AID 1508614;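 active = compound whose remaining NAD level is above about 45 nM, limit read from the data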;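 note: higher remaining NAD means stronger inhibition of SARM1 NADase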); conditions: SAM-TIR HEK293T lysate NADase, at 1 µM, stronger effect = higher value
# [13] = viability rescue of complex I mutant cybrids, primary screen, cell-based, galactose medium, ATP luminescence (AID 1645843;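 active = z-score of at least 1.8 in each of two replicates, scored against plate mean and spread of sample wells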;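 note: positive z means more ATP and so rescue of galactose-driven cybrid death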); conditions: complex I mutant cybrid cells, 72 h, stronger effect = higher value
# [14] = target: 6-phosphogluconate dehydrogenase, decarboxylating (Homo sapiens) (UniProt P52209); assay: 6PGD enzyme inhibitors, primary screen, biochemical, human, recombinant enzyme, NADPH absorbance (AID 1159550;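 active = at least 20% inhibition of 6-phosphogluconate dehydrogenase activity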); conditions: recombinant 6PGD, NADPH absorbance 341 nm; at 10 µM; stronger effect = higher value
# [15] = sensitizers of A549 cells to miR-34 induction, primary screen, imaging, A549 dox-inducible miR-34, nuclei and caspase counts (AID 1347080;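 active = compounds whose cell count with miR-34 switched on is under 0.7 times the count with it off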); conditions: A549 miR-34 inducible, Hoechst nuclei count, 48 h
# [16] = polyglutamine-triggered caspase-3 activation inhibitors, cell-based (AID 1583); conditions: polyglutamine-induced caspase-3 activation, cell assay; stronger effect = higher value;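 tested at 10 µM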
# [17] = target: Mitogen-activated protein kinase 7 (Homo sapiens) (UniProt Q13164); assay: ERK5 transactivation activators in reporter cells, primary screen, cell-based, HTS (AID 1508626;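 active = luciferase signal above three times the same-plate solvent-only control wells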;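 note: luciferase driven by Gal4-ERK5 fusion binding five Gal4 sites before minimal TATA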); conditions: HeLa Gal4-ERK5 transactivation, 18 h, at 5 µM, stronger effect = higher value
# [18] = modulation of C. elegans fzo-1 (AID 1259413; call rule not given here;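 note: fzo-1 mutant C. elegans worms in liquid wells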); conditions: C. elegans fzo-1 modulator screen, mean read-out; stronger effect = higher value
# [19] = measured here: epithelial PC-3E GFP cell survival
# [20] = measured here: mesenchymal TEM4-18 mCherry cell survival
# [21] = MELAS cybrid survival, CellTiter-Glo 48 h, stronger effect = higher value
# [22] = Rieske KO mouse fibroblast survival, CellTiter-Glo 72 h
# [23] = stronger effect = lower value, cell number ratio, induced over uninduced
# [24] = measured here: relative caspase fold change +Dox/-Dox
# [25] = measured here: total cells with miR-34 induction, stronger effect = lower value
# [26] = measured here: total cells without miR-34 induction
# Mitogen-activated protein kinase 7 (Homo sapiens), sequence (Q13164 whole entry, looked up, the tested form may be a part): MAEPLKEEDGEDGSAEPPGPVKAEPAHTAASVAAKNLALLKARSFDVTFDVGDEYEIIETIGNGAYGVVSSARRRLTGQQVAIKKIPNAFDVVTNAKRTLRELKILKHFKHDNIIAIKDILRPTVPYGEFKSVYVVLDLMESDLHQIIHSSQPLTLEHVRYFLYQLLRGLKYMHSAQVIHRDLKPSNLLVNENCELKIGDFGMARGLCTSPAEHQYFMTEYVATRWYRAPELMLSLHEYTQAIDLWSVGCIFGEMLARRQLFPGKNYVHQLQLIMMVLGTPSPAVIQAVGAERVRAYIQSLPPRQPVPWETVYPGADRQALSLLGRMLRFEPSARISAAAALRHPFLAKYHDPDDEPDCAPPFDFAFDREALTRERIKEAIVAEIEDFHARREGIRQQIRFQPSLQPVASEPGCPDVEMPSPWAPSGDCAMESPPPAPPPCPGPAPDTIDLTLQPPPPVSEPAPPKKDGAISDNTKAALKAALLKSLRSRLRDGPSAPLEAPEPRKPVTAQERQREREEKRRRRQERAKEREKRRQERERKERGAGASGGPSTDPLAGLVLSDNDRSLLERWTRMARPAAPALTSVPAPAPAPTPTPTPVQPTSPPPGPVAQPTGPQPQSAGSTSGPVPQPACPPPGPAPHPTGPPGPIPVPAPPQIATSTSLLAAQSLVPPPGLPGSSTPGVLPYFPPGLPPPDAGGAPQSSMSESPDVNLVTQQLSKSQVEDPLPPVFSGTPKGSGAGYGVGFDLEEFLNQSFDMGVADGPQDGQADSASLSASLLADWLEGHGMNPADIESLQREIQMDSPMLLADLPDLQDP
# NAD(+) hydrolase SARM1 (Homo sapiens), sequence (Q6SZW1 whole entry, looked up): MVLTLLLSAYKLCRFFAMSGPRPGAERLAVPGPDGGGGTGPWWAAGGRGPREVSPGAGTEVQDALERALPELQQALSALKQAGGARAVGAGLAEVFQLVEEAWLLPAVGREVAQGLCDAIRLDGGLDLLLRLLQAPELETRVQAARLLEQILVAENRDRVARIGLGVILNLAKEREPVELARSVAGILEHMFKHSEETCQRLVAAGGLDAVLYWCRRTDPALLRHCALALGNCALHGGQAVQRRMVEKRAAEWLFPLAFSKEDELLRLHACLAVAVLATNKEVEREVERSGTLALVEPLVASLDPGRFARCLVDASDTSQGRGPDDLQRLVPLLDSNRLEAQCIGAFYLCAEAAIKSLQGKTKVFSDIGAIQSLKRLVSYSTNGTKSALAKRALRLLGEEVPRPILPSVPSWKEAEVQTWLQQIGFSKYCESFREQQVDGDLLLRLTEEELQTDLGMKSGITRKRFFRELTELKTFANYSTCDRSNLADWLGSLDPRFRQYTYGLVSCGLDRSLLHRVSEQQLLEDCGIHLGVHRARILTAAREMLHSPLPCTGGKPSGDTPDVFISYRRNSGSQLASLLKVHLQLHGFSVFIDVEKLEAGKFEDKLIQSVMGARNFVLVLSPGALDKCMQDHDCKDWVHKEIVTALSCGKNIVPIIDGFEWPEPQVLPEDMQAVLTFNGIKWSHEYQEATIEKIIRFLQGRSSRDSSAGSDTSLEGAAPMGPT
# 6-phosphogluconate dehydrogenase, decarboxylating (Homo sapiens), sequence (P52209 whole entry, looked up): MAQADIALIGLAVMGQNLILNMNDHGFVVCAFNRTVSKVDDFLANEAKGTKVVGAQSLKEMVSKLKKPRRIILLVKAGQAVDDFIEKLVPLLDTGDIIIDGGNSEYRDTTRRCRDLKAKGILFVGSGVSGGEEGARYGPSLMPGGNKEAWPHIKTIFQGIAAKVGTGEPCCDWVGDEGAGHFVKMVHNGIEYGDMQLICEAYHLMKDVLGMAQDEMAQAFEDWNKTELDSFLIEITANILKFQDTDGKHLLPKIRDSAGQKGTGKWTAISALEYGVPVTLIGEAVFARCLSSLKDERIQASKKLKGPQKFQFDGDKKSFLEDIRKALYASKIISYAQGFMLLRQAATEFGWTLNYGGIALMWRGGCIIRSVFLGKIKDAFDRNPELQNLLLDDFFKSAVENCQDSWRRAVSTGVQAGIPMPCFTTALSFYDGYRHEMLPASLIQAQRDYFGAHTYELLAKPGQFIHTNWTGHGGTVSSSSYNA
smiles,measurement,setting,value
O=S(=O)(c1cccc2cnccc12)N1CCCNCC1,survival,[1],467 (active)
same,parasite load remaining,[2],62.2% (inactive) and 44.5% (inactive)
same,viability,[2],103% and 67.7%
same,insulin secretion stimulation,[3],4.95% (inactive)
same,viability decrease,[4],18.1% (inactive)
same,tube area decrease,[5],-19.8% (inactive)
same,GLP1 secretion stimulation,[6],-2.6% (inactive)
same,inhibition of viability,[7],24.3% (inactive)
same,viability decrease (inhibition),[8],-4.3% (inactive)
same,viability decrease (inhibition),[9],15.4% (inactive)
same,red/green cell ratio (normalised),[10],1.1 (inactive)
same,normalised cell number,[10]; [19],0.86
same,normalised cell number,[10]; [20],0.95
same,z-score,[11]; [21],-0.155 (inactive) and -0.944 (inactive)
same,z-score,[11]; [22],-1.52 and 0.0333
same,remaining NAD,[12],10 nM (inactive)
same,z-score,[13],-0.745 (inactive) and -1.1 (inactive)
C=C1C(C2(C)C(OC(C)=O)CC(=O)OC(C)(COC(C)=O)C2CC(=O)OC)C(OC=O)C(OC(=O)C(O)C(C)CC)C2(C)C(c3ccoc3)CC(=O)C12O (stereo not given),inhibition,[14],7.27% (inactive)
CCOC(=O)c1c(C)cc(O)c(C)c1O,inhibition,[14],-2.48% (inactive)
C#CC1(O)CCC2C3CCc4cc(O)ccc4C3CCC21C (stereo not given),inhibition,[14],14.4% (inactive)
COc1ccc(-c2nc3ccc(C4=NNC(=O)CC4C)cc3[nH]2)cc1 (stereo not given),insulin secretion stimulation,[3],2.8% (inactive)
same,viability decrease,[4],18.3% (inactive)
same,tube area decrease,[5],80.8% (active)
same,GLP1 secretion stimulation,[6],6.8% (inactive)
same,inhibition of viability,[7],61.7% (active)
same,viability decrease (inhibition),[8],43% (inactive)
same,viability decrease (inhibition),[9],52.3% (active)
same,fold change,[15]; [23],0.906 (inactive)
same,fold change,[15]; [24],1.1
same,cell count,[15]; [25],5650
same,cell count,[15]; [26],6230
same,z-score,[11]; [21],1.76 (inactive)
same,z-score,[11]; [22],0.199
CNC(C)[C@@H]1CC[C@@H](N)[C@@H](OC2C(O)[C@@H](OC3OC[C@](C)(O)C(NC)[C@H]3O)[C@H](N)C[C@@H]2N)O1 (stereo not given in full),inhibition,[14],1.04% (inactive)
CC(C)(C)CC(C)(C)c1ccc(OCCOCC[N+](C)(C)Cc2ccccc2)cc1,inhibition,[16],70.8%
same,survival,[1],0.167 (inactive)
same,insulin secretion stimulation,[3],4.2% (inactive)
same,viability decrease,[4],102% (active)
same,tube area decrease,[5],110% (active)
same,GLP1 secretion stimulation,[6],89.6% (active)
same,inhibition of viability,[7],103% (active)
same,viability decrease (inhibition),[8],145% (active)
same,viability decrease (inhibition),[9],106% (active)
same,inhibition,[14],-3.07% (inactive)
same,fold change,[15]; [23],0.798 (inactive) and 0.823 (inactive) and 0.768 (inactive)
same,fold change,[15]; [24],1.51 and 1.83 and 3.74
same,cell count,[15]; [25],2760 and 5310 and 8060
same,cell count,[15]; [26],3460 and 6450 and 10500
same,z-score,[11]; [21],-0.38 (inactive) and -2.14 (inactive)
same,z-score,[11]; [22],-0.151 and 1.32
same,remaining NAD,[12],13 nM (inactive)
same,luciferase signal,[17],44 AU (inactive)
COc1c(Cl)ccc(Cl)c1C(=O)O,inhibition,[14],7.71% (inactive)
C[C@@H](O[C@H]1OCCN(Cc2n[nH]c(=O)[nH]2)[C@H]1c1ccc(F)cc1)c1cc(C(F)(F)F)cc(C(F)(F)F)c1,parasite load remaining,[2],26.3% (inactive)
same,viability,[2],67.5%
same,insulin secretion stimulation,[3],1.6% (inactive)
same,viability decrease,[4],99% (active)
same,tube area decrease,[5],108% (active)
same,GLP1 secretion stimulation,[6],-2.9% (inactive)
same,inhibition of viability,[7],97.5% (active)
same,viability decrease (inhibition),[8],102% (active)
same,viability decrease (inhibition),[9],100% (active)
same,fold change,[15]; [23],0.959 (inactive)
same,fold change,[15]; [24],1.18
same,cell count,[15]; [25],9050
same,cell count,[15]; [26],9430
same,z-score,[11]; [21],0.822 and 0.307 (inactive)
same,z-score,[11]; [22],2.09 and 0.201
same,z-score,[13],-0.16 (inactive)
CN(C)C(=N)N=C(N)N,survival,[1],14 (inactive)
same,insulin secretion stimulation,[3],-2.3% (inactive)
same,viability decrease,[4],-7% (inactive)
same,tube area decrease,[5],-11.5% (inactive)
same,GLP1 secretion stimulation,[6],3.1% (inactive)
same,inhibition of viability,[7],-25.7% (inactive)
same,viability decrease (inhibition),[8],17% (inactive)
same,viability decrease (inhibition),[9],-1.55% (inactive)
same,inhibition,[14],10.4% (inactive)
same,red/green cell ratio (normalised),[10],0.72 (inactive)
same,normalised cell number,[10]; [19],1.31
same,normalised cell number,[10]; [20],0.95
same,fold change,[15]; [23],0.831 (inactive) and 0.956 (inactive) and 0.958 (inactive)
same,fold change,[15]; [24],1.13 and 2.95 and 0.938
same,cell count,[15]; [25],7440 and 12900 and 10500
same,cell count,[15]; [26],8950 and 13500 and 10900
same,z-score,[11]; [21],-0.356 (inactive) and 0.193 (inactive)
same,z-score,[11]; [22],0.0508 and -0.797
same,remaining NAD,[12],10 nM (inactive)
same,luciferase signal,[17],508 AU (active)
same,z-score,[13],0.78 (inactive)
O=C(O)CCn1c2c(c3ccccc31)C[C@H](NS(=O)(=O)c1ccc(F)cc1)CC2,insulin secretion stimulation,[3],0.95% (inactive)
same,viability decrease,[4],8.7% (inactive)
same,tube area decrease,[5],-6.1% (inactive)
same,GLP1 secretion stimulation,[6],-0.3% (inactive)
same,inhibition of viability,[7],5.1% (inactive)
same,viability decrease (inhibition),[8],-25.4% (inactive)
same,viability decrease (inhibition),[9],-0.3% (inactive)
same,fold change,[15]; [23],0.961 (inactive)
same,fold change,[15]; [24],0.911
same,cell count,[15]; [25],5630
same,cell count,[15]; [26],5850
CC(=O)OC1CCC2(C)C3=C(CC[C@H]2C1(C)C)[C@@]1(C)CC[C@@H]([C@@H](C)CCC=C(C)C)[C@]1(C)CC3 (stereo not given in full),inhibition,[14],-9.29% (inactive)
Clc1ccccc1CN1CCc2sccc2C1,survival,[1],17.8 (inactive)
same,insulin secretion stimulation,[3],-2.1% (inactive)
same,viability decrease,[4],13.8% (inactive)
same,tube area decrease,[5],5.4% (inactive)
same,GLP1 secretion stimulation,[6],-2.6% (inactive)
same,inhibition of viability,[7],3.9% (inactive)
same,viability decrease (inhibition),[8],70.5% (active)
same,viability decrease (inhibition),[9],32.4% (inactive)
same,mean signal,[18],271 (inactive)
same,red/green cell ratio (normalised),[10],0.9 (inactive)
same,normalised cell number,[10]; [19],1.03
same,normalised cell number,[10]; [20],0.94
same,z-score,[11]; [21],0.708 (inactive) and -0.623 (inactive)
same,z-score,[11]; [22],0.315 and 0.0692
same,remaining NAD,[12],10 nM (inactive)
same,luciferase signal,[17],52 AU (inactive)
same,z-score,[13],-1.11 (inactive) and 0.17 (inactive)
O=C(O)COCCN1CCN(C(c2ccccc2)c2ccc(Cl)cc2)CC1 (stereo not given),survival,[1],20 (inactive)
same,insulin secretion stimulation,[3],4.3% (inactive)
same,viability decrease,[4],-8.4% (inactive)
same,tube area decrease,[5],2.5% (inactive)
same,GLP1 secretion stimulation,[6],1.4% (inactive)
same,inhibition of viability,[7],11.2% (inactive)
same,viability decrease (inhibition),[8],-6.6% (inactive)
same,viability decrease (inhibition),[9],8.8% (inactive)
same,mean signal,[18],254 (inactive)
same,red/green cell ratio (normalised),[10],0.83 (inactive)
same,normalised cell number,[10]; [19],1.06
same,normalised cell number,[10]; [20],0.88
same,z-score,[11]; [21],-0.429 (inactive) and 0.214 (inactive)
same,z-score,[11]; [22],0.813 and 0.142
same,remaining NAD,[12],10 nM (inactive)
same,luciferase signal,[17],76 AU (inactive)
